Assay results as given in PubChem BioAssay.
Values without a mark were called inactive.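 Rule for the calls: active = RAM network inhibition above 8.4% in each of two replicates, 3 SD over the compound average; inconclusive = above 8.4% inhibition in only one replicate; inactive = 8.4% inhibition or less in each replicate.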

assay: RAM signaling pathway blockade in yeast – S. cerevisiae, Pdr1DBD-CYC8 efflux-inhibited sensitized strain, primary screen (AID 1298);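 note: 0% = DMSO untreated cells without growth and 100% = 10 µM 1-NA-PP1 full growth; higher means more yeast growth rescued from 5-FOA killing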; details: S. cerevisiae cbk1-as DSE1-URA3 strain, 5-FOA growth OD615, 2 d; at 50 µM; active compounds read high

SMILES | RAM network inhibition
O=C(CCCN1C(=O)c2ccccc2C1=O)Nc1ccccc1C(=O)N1CCOCC1 | 3.36%
COc1cccc(C2CC(=O)N3CN(c4ccccc4F)CSC3=C2C#N)c1 (configuration not stated) | 5.8%
C=CCNc1oc(Cc2cccc3ccccc23)nc1C#N | 2.18%
O=C(c1ccccc1)c1ccc2nc(N3CCCCC3)c3nncn3c2c1 | 4.08%
O=C(CSCC(=O)NC1CC1)Nc1ccccc1 | -0.72%
Cc1ccc(N(C(=O)c2cccs2)C2C=CS(=O)(=O)C2)cc1 (configuration not stated) | 1.19%
COc1ccc(NC(=O)N(Cc2ccc(C)cc2)Cc2ccccn2)c(OC)c1 | 4.18%
CC(=O)C(C)Oc1ccc2c3c(c(=O)oc2c1)CCCC3 (configuration not stated) | 0.72%
CC(=O)c1c(C)oc(C)c1CSCc1ccc(C(=O)O)o1 | 3.55%
CCn1c(CNC(=O)C(C)(C)C)nc2ccccc21 | 1.9%
Cc1cc(C)n(-c2nnc(C)n2/N=C/c2cc(Br)ccc2OCc2ccccc2)n1 | -1.07%
CCC(=O)Nc1cccc(-c2nnc(SCC(=O)c3ccccc3)n2C)c1 | 4.95%
O=C(COc1cccc2ccccc12)N1CCN(c2ccccc2)CC1 | 11.7%
O=C(O)CSc1cccc2cccnc12 | 1.05%
CN=C1SC(CC(=O)Nc2ccccc2F)C(=O)N1C (configuration not stated) | 1.28%
COc1ccc2[nH]c(C)c(CN3CCC(C)CC3)c(=O)c2c1 | 2.42%
O=C(OCN1C(=O)c2ccccc2C1=O)c1ccco1 | 3.35%
